How the values were obtained:
Conditions in all cases: concentration: 1 μM,replicates: in singlicate; n = 1
[1] = test system: TYK2(JH2domain-pseudokinase)
[2] = test system: TYRO3
[3] = test system: ULK1
[4] = test system: ULK2
[5] = test system: ULK3
[6] = test system: T1, VEGFR2
T1 construct: gene KDR

[7] = test system: T2, VPS34
T2 construct: gene PIK3C3

[8] = test system: VRK2
[9] = test system: WEE1
[10] = test system: WEE2
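Also: KINOMEscan kinase panel screen.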

| SMILES | %Inh [1] | %Inh [2] | %Inh [3] | %Inh [4] | %Inh [5] | %Inh [6] | %Inh [7] | %Inh [8] | %Inh [9] | %Inh [10] |
| --- | --- | --- | --- | --- | --- | --- | --- | --- | --- | --- |
| FC(F)(F)c1cc(Br)cc(Nc2nccc(-c3cnn4ncccc34)n2)c1 [GW810578] | 89% | 0% | 21% | 20% | 12% | 40% | 64% | 4% | 5% | 70% |
| CC(=O)Nc1nc2cnc(Nc3cc(NC(=O)c4cccc(CC(C)(C)C#N)c4)ccc3C)nc2s1 | 28% | 0% | 30% | 0% | 11% | 63% | 11% | 0% | 0% | 15% |
| CC(=O)Nc1ccc(-c2cc3ncnc(SCC(=O)O)c3s2)cc1 | 0% | 0% | 10% | 13% | 15% | 27% | 0% | 0% | 0% | 4% |
| Cn1ccc2ncnc(Oc3ccc(NC(=O)Nc4cc(C(C)(C)C)on4)c(Cl)c3)c21 | 26% | 28% | 8% | 11% | 16% | 97.5% | 16% | 19% | 0% | 23% |
| C[C@@H]1CCN(C(=O)N2CCCC2)C[C@@H]1N(C)c1ncnc2[nH]ccc12 | 0% | 0% | 36% | 46% | 70% | 49% | 0% | 0% | 0% | 0% |
| COc1cc(Nc2nccc(N3CCC(NC(=O)c4cccc(C#N)c4)C3)n2)cc(OC)c1OC (stereo not shown) [GSK1379751] | 55% | 0% | 12% | 0% | 96.7% | 0% | 0% | 0% | 0% | 0% |
| Cl.Nc1n[nH]c2cc(-c3ccccn3)ccc12 [GSK2189892] | 0% | 0% | 50% | 47% | 0% | 0% | 10% | 0% | 4% | 0% |

Reference: article PMC5540273 (PLoS ONE, 2017)
